Measurements reported in PMC5540273 (PLoS ONE, 2017).
Read-outs that look alike come from different tables or passages of the source.

Key:
Conditions in all cases: n = 1
CAMKK2 = system: CAMKK2
CASK = system: CASK
CDC2L1 = system: T1, CDC2L1
T1 construct: gene CDK11B

CDC2L2 = system: CDC2L2
CDC2L5 = system: T2, CDC2L5
T2 construct: gene CDK13

CDK11 = system: T3, CDK11
T3 construct: gene CDK19

CDK2 = system: CDK2
CDK3 = system: CDK3
CDK4-cyclinD1 = system: CDK4-cyclinD1
CDK4-cyclinD3 = system: CDK4-cyclinD3
[1] = concentration: 1 μM, replicates: in singlicate
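Note: KINOMEscan kinase panel screen.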

SMILES | %Inh (CAMKK2; [1]) [%] | %Inh (CASK; [1]) [%] | %Inh (CDC2L1; [1]) [%] | %Inh (CDC2L2; [1]) [%] | %Inh (CDC2L5; [1]) [%] | %Inh (CDK11; [1]) [%] | %Inh (CDK2; [1]) [%] | %Inh (CDK3; [1]) [%] | %Inh (CDK4-cyclinD1; [1]) [%] | %Inh (CDK4-cyclinD3; [1]) [%] | %Inh (CAMKK2; 1 µM) [%] | %Inh (CASK; 1 µM) [%] | %Inh (CDC2L1; 1 µM) [%] | %Inh (CDC2L2; 1 µM) [%] | %Inh (CDC2L5; 1 µM) [%] | %Inh (CDK11; 1 µM) [%] | %Inh (CDK2; 1 µM) [%] | %Inh (CDK3; 1 µM) [%] | %Inh (CDK4-cyclinD1; 1 µM) [%] | %Inh (CDK4-cyclinD3; 1 µM) [%]
C[C@@H]1CCCCN1c1cc(-c2ccc3c(N)n[nH]c3c2)nc(N)n1 [GSK2258759] | 26 | 11 | 0 | 18 | 0 | 4 | 0 | 15 | 0 | 7 |  |  |  |  |  |  |  |  |  | 
Cl.Oc1ccc(-c2nc(-c3ccccc3)[nH]c2-c2ccncc2)cc1 [SB-428218] | 15 | 0 | 0 | 5 | 0 | 8 | 0 | 55 | 49 | 2 |  |  |  |  |  |  |  |  |  | 
Cc1cccc(-c2nc(-c3ccc(S(C)(=O)=O)cc3)sc2-c2ccnc(NCCc3ccccc3)c2)c1 | 0 | 18 | 6 | 0 | 44 | 0 | 0 | 0 | 0 | 0 |  |  |  |  |  |  |  |  |  | 
Cc1ccc(NC(=O)Nc2cccc(C(F)(F)F)c2)cc1 [GSK955403] |  |  |  |  |  |  |  |  |  |  | 19 | 15 | 3 | 0 | 0 | 20 | 0 | 0 | 0 | 0
Cc1cccc(-c2nc(Nc3ccc4[nH]ncc4c3)c3ccccc3n2)n1 [GW857175] | 0 | 45 | 12 | 9 | 20 | 0 | 0 | 0 | 23 | 0 |  |  |  |  |  |  |  |  |  | 
COc1ccc(C2=C(Nc3cccc(C(=O)O)c3)C(=O)NC2=O)cc1 [SB-390765] | 7 | 15 | 17 | 13 | 8 | 0 | 12 | 7 | 0 | 0 |  |  |  |  |  |  |  |  |  | 
COc1ccccc1CNC(=O)c1cc(C(=O)c2ccccc2C)c[nH]1 [GSK364507] | 5 | 12 | 0 | 19 | 0 | 15 | 0 | 10 | 0 | 7 |  |  |  |  |  |  |  |  |  | 
Cn1ccc2ncnc(Oc3ccc(NC(=O)Nc4ccccc4)cc3)c21 | 0 | 0 | 0 | 0 | 0 | 0 | 0 | 11 | 0 | 0 |  |  |  |  |  |  |  |  |  | 
O=S(=O)(c1ccc(-c2ccnc3[nH]ccc23)cc1)N1CCCC1 [GSK846226] | 23 | 5 | 0 | 17 | 0 | 2 | 0 | 1 | 0 | 0 |  |  |  |  |  |  |  |  |  | 
Cc1cc(N2Cc3ccccc3C2)nc(Nc2ccc(S(=O)(=O)N3CCOCC3)cc2)n1.Cl [GSK1669917] | 0 | 7 | 0 | 23 | 0 | 0 | 0 | 0 | 0 | 0 |  |  |  |  |  |  |  |  |  | 
COc1ccc(Nc2nccc(NCCNC(=O)Nc3ccccc3F)n2)cc1 [GSK1379901] | 0 | 9 | 5 | 20 | 0 | 12 | 0 | 16 | 0 | 9 |  |  |  |  |  |  |  |  |  | 
Cc1cccc(-c2nc(C)cc(Nc3ccncc3)n2)n1 [GSK257997] | 12 | 19 | 100 | 17 | 0 | 12 | 0 | 0 | 0 | 0 |  |  |  |  |  |  |  |  |  | 
Cc1c(O)cccc1Nc1ccnc2ccc(C(F)(F)F)cc12.Cl [GW466413] | 3 | 0 | 0 | 0 | 0 | 17 | 0 | 0 | 0 | 0 |  |  |  |  |  |  |  |  |  | 
Cc1cccc(-c2cc(Nc3ccncc3)c3ccccc3n2)n1 [GSK223675] | 20 | 0 | 0 | 19 | 0 | 7 | 0 | 0 | 0 | 9 |  |  |  |  |  |  |  |  |  | 
Cc1ccc(NC(=O)Nc2cccc(Cl)c2)cc1-c1ccc(C(=O)Nc2ccncc2)cc1 [GSK1398468] | 25 | 5 | 0 | 22 | 0 | 14 | 33 | 6 | 0 | 11 |  |  |  |  |  |  |  |  |  | 
CCCc1ccc(S(=O)(=O)NC2CCN(c3ccnc(Nc4ccc(F)cc4)n3)C2)cc1 (centres unmarked) [GSK1379715] | 0 | 4 | 0 | 0 | 98.6 | 5 | 0 | 22 | 0 | 0 |  |  |  |  |  |  |  |  |  | 
COc1ccc(CNC(=O)NC2CCN(c3ccnc(Nc4cc(OC)c(OC)c(OC)c4)n3)C2)cc1 (centres unmarked) [GSK1379748] | 12 | 10 | 0 | 14 | 0 | 2 | 0 | 0 | 6 | 0 |  |  |  |  |  |  |  |  |  | 
Cc1ccccc1-n1cnc2c(N)ncnc21 [SKF-97510] | 8 | 0 | 0 | 1 | 0 | 0 | 0 | 0 | 0 | 0 |  |  |  |  |  |  |  |  |  | 

SMILES | %Inh (CAMKK2; [1]) [%] | %Inh (CASK; [1]) [%] | %Inh (CDC2L1; [1]) [%] | %Inh (CDC2L2; [1]) [%] | %Inh (CDC2L5; [1]) [%] | %Inh (CDK11; [1]) [%] | %Inh (CDK2; [1]) [%] | %Inh (CDK3; [1]) [%] | %Inh (CDK4-cyclinD1; [1]) [%] | %Inh (CDK4-cyclinD3; [1]) [%] | %Inh (CAMKK2; 1 µM) [%] | %Inh (CASK; 1 µM) [%] | %Inh (CDC2L1; 1 µM) [%] | %Inh (CDC2L2; 1 µM) [%] | %Inh (CDC2L5; 1 µM) [%] | %Inh (CDK11; 1 µM) [%] | %Inh (CDK2; 1 µM) [%] | %Inh (CDK3; 1 µM) [%] | %Inh (CDK4-cyclinD1; 1 µM) [%] | %Inh (CDK4-cyclinD3; 1 µM) [%]
Nc1nc(-c2nccs2)c(-c2ccnc3ccccc23)s1 [GW693542] | 0 | 0 | 0 | 1 | 0 | 0 | 0 | 7 | 0 | 0 |  |  |  |  |  |  |  |  |  | 
CC1=C(C(=O)Nc2cc3cn[nH]c3cc2F)C(c2ccc(C(F)(F)F)cc2)CC(=O)N1 (centres unmarked) [GSK429286] | 14 | 43 | 0 | 13 | 0 | 7 | 0 | 18 | 0 | 0 |  |  |  |  |  |  |  |  |  | 
COc1cccc(-c2cc(-c3c[nH]nc3-c3ccccn3)ccn2)c1 [GW680338] | 9 | 18 | 0 | 9 | 0 | 10 | 0 | 6 | 58 | 0 |  |  |  |  |  |  |  |  |  | 
CCn1c(-c2cccnc2O)nc2cnccc21 [SB-736715] | 0 | 0 | 0 | 0 | 0 | 21 | 0 | 0 | 7 | 0 |  |  |  |  |  |  |  |  |  | 
Cl.O=C(Nc1cccc(-c2nn3ncccc3c2-c2ccnc(Nc3cccnc3)n2)c1)c1c(F)cccc1F [GSK312879] | 0 | 22 | 3 | 7 | 0 | 0 | 0 | 19 | 0 | 4 |  |  |  |  |  |  |  |  |  | 
COc1cc2ncnc(Nc3ccc4nc(-c5ccccc5)[nH]c4c3)c2cc1OC.Cl [GW282450] | 13 | 25 | 0 | 16 | 0 | 0 | 0 | 22 | 0 | 0 |  |  |  |  |  |  |  |  |  | 
Cc1c(Cn2ccn3c(=O)cc(N4CCOCC4)nc23)cccc1C(F)(F)F [GSK2289044] | 18 | 14 | 0 | 13 | 0 | 0 | 0 | 9 | 0 | 0 |  |  |  |  |  |  |  |  |  | 
COC(=O)c1c(-c2ccccc2)c2cc(C(=O)O)ccc2c(=O)n1Cc1ccccc1 | 0 | 18 | 0 | 3 | 40 | 0 | 0 | 0 | 0 | 0 |  |  |  |  |  |  |  |  |  | 
Cc1ccc(C(=O)Nc2ccc(Nc3ccnc4cc(-c5ccccn5)ccc34)cc2O)cc1.Cl [GW440146] | 0 | 3 | 0 | 11 | 0 | 0 | 0 | 5 | 16 | 0 |  |  |  |  |  |  |  |  |  | 
Cn1cncc1-c1ccc2ncnc(Nc3ccc(OCc4ccccc4)cc3)c2c1 [GW320571] | 0 | 0 | 0 | 0 | 0 | 10 | 4 | 2 | 0 | 13 |  |  |  |  |  |  |  |  |  | 
CS(=O)(=O)c1ccc(-c2nc3n(c2-c2ccncc2)CCC3)cc1 [SKF-105942] | 0 | 26 | 100 | 0 | 0 | 0 | 0 | 28 | 0 | 6 |  |  |  |  |  |  |  |  |  | 
CN(C)CCN(C)C(=O)c1cc(-c2ccncc2)c(-c2ccc(Cl)c(O)c2)o1.Cl.Cl [SB-710397] | 0 | 29 | 0 | 0 | 0 | 15 | 0 | 20 | 23 | 9 |  |  |  |  |  |  |  |  |  | 
O=C(Nc1ccc2c(c1)OCO2)NC1CCN(c2ccnc(Nc3ccc(F)cc3)n2)C1 (centres unmarked) [GSK1379724] | 3 | 21 | 0 | 0 | 0 | 40 | 0 | 8 | 0 | 0 |  |  |  |  |  |  |  |  |  | 
Cn1ccc2ncnc(Oc3cccc(C(=O)Nc4ccccc4)c3)c21 | 0 | 5 | 0 | 0 | 0 | 0 | 6 | 1 | 16 | 0 |  |  |  |  |  |  |  |  |  | 
Cl.NC(=O)c1cccc(Nc2nccc(Nc3ccc(Oc4cccc(Cl)c4)c(Cl)c3)n2)c1 [GW659008] | 0 | 7 | 0 | 13 | 0 | 8 | 0 | 24 | 0 | 0 |  |  |  |  |  |  |  |  |  | 
Fc1cc(Cl)ccc1Nc1ccnc2cc(-c3ccc(CN4CCCCC4)o3)ccc12 [GW560116] | 22 | 2 | 0 | 20 | 0 | 0 | 0 | 5 | 4 | 0 |  |  |  |  |  |  |  |  |  | 
CC(C)(C)c1ccc(C(=O)Nc2cn3cc(-c4cccnc4)ccc3n2)cc1 | 18 | 0 | 11 | 17 | 0 | 9 | 3 | 10 | 29 | 0 |  |  |  |  |  |  |  |  |  | 
